# Source: publication PMC4336329 (PLoS ONE, 2015)
# The whole screen tested about 310,000 compounds, of which about 14,000 (4.5%) showed an effect of 50% or more. The effect is printed as a negative number. The full list was thinned out, with strong results kept by preference.
# Target: human ether-à-go-go-related gene (hERG) potassium channel (human, UniProt Q12809)
# Assay: primary screen, population patch clamp on CHO cells stably expressing hERG; higher = less effect of the substance
# 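Further: peak tail current of the secondary pulse compared with the same well before compound.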
# human ether-à-go-go-related gene (hERG) potassium channel, sequence (Q12809 whole entry, looked up): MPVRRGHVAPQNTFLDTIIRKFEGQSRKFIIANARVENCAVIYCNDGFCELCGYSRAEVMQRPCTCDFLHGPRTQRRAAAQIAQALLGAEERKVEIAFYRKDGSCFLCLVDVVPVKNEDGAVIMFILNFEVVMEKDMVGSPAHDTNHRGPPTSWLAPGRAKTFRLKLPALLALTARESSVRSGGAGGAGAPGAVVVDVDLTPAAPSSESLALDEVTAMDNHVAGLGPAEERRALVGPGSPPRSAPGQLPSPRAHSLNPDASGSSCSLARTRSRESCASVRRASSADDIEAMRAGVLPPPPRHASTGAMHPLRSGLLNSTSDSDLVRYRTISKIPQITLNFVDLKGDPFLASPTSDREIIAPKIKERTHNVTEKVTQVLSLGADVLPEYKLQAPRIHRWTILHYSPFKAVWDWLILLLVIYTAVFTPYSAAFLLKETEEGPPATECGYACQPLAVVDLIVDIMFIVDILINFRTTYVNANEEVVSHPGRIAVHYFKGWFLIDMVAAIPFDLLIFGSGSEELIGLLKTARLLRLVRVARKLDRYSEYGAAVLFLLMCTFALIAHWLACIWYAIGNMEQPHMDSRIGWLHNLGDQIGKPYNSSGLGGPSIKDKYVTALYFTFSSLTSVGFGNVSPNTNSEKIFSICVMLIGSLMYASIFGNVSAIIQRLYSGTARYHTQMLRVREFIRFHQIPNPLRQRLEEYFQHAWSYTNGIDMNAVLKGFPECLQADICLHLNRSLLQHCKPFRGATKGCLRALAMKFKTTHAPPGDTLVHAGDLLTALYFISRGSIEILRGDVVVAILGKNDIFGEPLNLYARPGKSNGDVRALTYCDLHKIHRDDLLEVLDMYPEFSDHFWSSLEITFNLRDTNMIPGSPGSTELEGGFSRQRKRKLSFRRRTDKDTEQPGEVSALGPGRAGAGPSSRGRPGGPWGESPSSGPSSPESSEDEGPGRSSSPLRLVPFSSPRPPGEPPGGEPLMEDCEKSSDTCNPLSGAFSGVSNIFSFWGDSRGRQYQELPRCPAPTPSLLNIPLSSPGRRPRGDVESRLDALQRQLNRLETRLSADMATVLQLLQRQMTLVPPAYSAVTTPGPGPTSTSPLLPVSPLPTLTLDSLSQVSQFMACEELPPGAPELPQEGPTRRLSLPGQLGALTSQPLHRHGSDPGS
row,SMILES,"hERG current change (%, negative = inhibition) at 10uM [%]"
1,O=C(c1cc(COc2ccc(F)cc2F)on1)N1CCN(C(=O)c2ccco2)CC1,-57.3
2,COc1ccc(CN(CC(=O)NCc2ccc(F)cc2)C(=O)c2ccco2)cc1,-61.7
3,CN(C)CCSCc1nnc2n1-c1ccc(Cl)cc1C(c1ccccc1Cl)=NC2.c1ccccc1,-73.7
4,O=C(NC1CCN(Cc2ccccc2)CC1)c1ccc2c(c1)OCCCO2,-37.1
5,O=C(Nc1ccc(N2CCOCC2)c(Cl)c1)c1cc(F)c(F)cc1Cl,-20.9
6,CCN1CCSc2ccc(C(=O)Nc3ccc(NC(C)=O)cc3)cc21,1.22
7,O=C(NCCc1ccc(Cl)cc1)c1ccc(CS(=O)Cc2ccccc2Cl)o1 (stereo not drawn),-30
8,Cc1cc(C)cc(NS(=O)(=O)c2ccc(NC(=O)C3CCCCC3C(=O)O)cc2)c1 (stereo not drawn),2.18
9,C=CCc1cc(Cl)ccc1OCCN1CC(C)OC(C)C1.O=C(O)C(=O)O (stereo not drawn),-53.1
10,Cc1ccc(NC(=O)NCC2CCN(Cc3cc(C)ccc3Cl)CC2)c(C)c1,-58.3
11,COCCn1c(Cc2ccccc2)nnc1SCC(=O)N(C)C,14.3
12,COc1ccsc1NC(=O)OCc1ccc(Cl)cc1,-77.8
13,Cc1cccc(NC(=O)CCCCCN2C(=O)[C@@H]3Cc4ccccc4CN3C2=O)c1,-21.7
14,NC(=O)C1CCN(C(=O)/C(=C/c2ccco2)NC(=O)c2ccccc2)CC1,11.2
15,Cc1cccc(N2CCN(Cc3nc(-c4cccc(Oc5ccccc5)c4)oc3C)CC2)n1,4.13
16,Cc1ccc(C(=O)c2ccc(C(F)(F)F)cc2)cc1,7.79
17,COc1ccc(CNc2ncc(-c3ccccc3)n2C)cc1,-32.6
18,CCCn1nnc(NC(=O)c2ccc(-c3cccc(Cl)c3)o2)n1,-55.3
19,COC(=O)Nc1ccc(S(=O)(=O)N2CCCc3ccccc32)cc1,8.63
20,O=C(CCCN1C(=O)/C(=C/c2ccccc2)SC1=S)NCCCn1ccnc1,-59.9
21,Br.N=c1n(CCN2CCCCC2)c2ccccc2n1CC(=O)c1cccs1,-25.2
22,COc1cccc2c(N/N=C/c3ccco3)cc(C)nc12,-5.81
23,CCC(=O)N1CCN(c2ccc(Cl)cc2NC(=O)c2cccc([N+](=O)[O-])c2)CC1,-49.2
24,O=C(/C=C/Nc1ccc(F)c(Cl)c1)c1ccco1,-0.57

row,SMILES,"hERG current change (%, negative = inhibition) at 10uM [%]"
1,COc1ccc(C2CC(c3cccs3)=NN2C(=O)CSc2nncn2C)cc1OC (stereo not drawn),4.67
2,COc1nc(Nc2ccccc2)nc(OC)n1,5.84
3,CNC(=O)CSc1nnnn1-c1ccc(C)cc1C,7.63
4,CC(=O)N1CCc2cc(Br)cc(S(=O)(=O)NCc3ccc(Cl)cc3)c21,-58.6
5,COc1ccc(NC(=O)COc2ccc(CNCCCN3CCOCC3)cc2OC)cc1.Cl,0.185
6,CCCNC(=O)CN(CCc1ccccc1)S(C)(=O)=O,8.94
7,CCn1cc(C(=O)O)c(=O)c2cc(F)c(N/N=C/c3ccccc3)cc21,-27.2
8,CN(C)CCN(C(=O)/C=C/c1cccs1)c1nc2c(F)cc(F)cc2s1.Cl,-47.8
9,O=C(CCCCCn1c(=S)[nH]c2ccc(N3CCOCC3)cc2c1=O)NCc1ccccc1Cl,4.65
10,N#Cc1cc[n+](CC(=O)c2ccc(NC(=O)c3ccccc3)cc2)cc1.[Br-],-14.6
11,COc1ccccc1N1CCN(C/C=C/c2ccc(N(C)C)cc2)CC1,-53.9
12,COc1ccc(-n2c(SCC#N)nnc2-c2cccnc2)cc1,-34
13,CC(NC(=O)C(C(=O)c1cccc([N+](=O)[O-])c1)n1cc(Cl)ccc1=O)c1ccccc1 (stereo not drawn),-15
14,Cc1ccccc1NS(=O)(=O)c1cc(C(=O)NCc2ccco2)ccc1C,-20.3
15,Cc1ccc(O)c(C(CC(=O)NC(C)C)c2ccccc2)c1 (stereo not drawn),6.85
16,Cc1nnc(SCC(=O)NC2CC2)n1CCc1ccccc1,13
17,CSc1nc(NCc2ccccc2)c2c3c(sc2n1)CN(C)CC3,-78
18,COc1ccc(/C=C(\NC(=O)c2ccco2)C(=O)N2CCOCC2)cc1,0.365
19,FC(F)(F)c1ccccc1N1CC1c1ccncc1 (stereo not drawn),13.3
20,Cc1cc(-c2nnc(CCC(=O)NCc3ccc(OC(F)(F)F)cc3)o2)no1,3.05
21,COc1ccc(C2CC(c3cccs3)=NN2C(=O)CSC2=NCCS2)cc1 (stereo not drawn),-11
22,O=C(NCCN1CCOCC1)c1ccc(Cl)c(S(=O)(=O)N2CCCC2)c1,-0.109
23,CN1CCN(Cc2ccccc2Sc2ccccc2)CC1.O=C(O)/C=C\C(=O)O,-82
24,Cc1nnc2ccc(-c3ccc(NS(C)(=O)=O)cc3)nn12,-16

row,SMILES,"hERG current change (%, negative = inhibition) at 10uM [%]"
1,O=C1c2ccc(Oc3ccc4c(c3)C(=O)N(CCCCO)C4=O)cc2C(=O)N1CCCCO,-24.1
2,CCCCCCCCNC(=O)c1ccc(C)cc1,10.9
3,Cc1ccc(Nc2ccc3nonc3c2[N+](=O)[O-])cc1,2.88
4,CN(CCc1cnn(C)c1)Cc1cn[nH]c1-c1ccc(-c2ccccc2)cc1,-66.6
5,CCCCNC(=O)c1ccc(CS(=O)(=O)c2ccc(C)cc2)o1,15.1
6,CSc1ccc2c(c1)C(N1CCN(C)CC1)Cc1ccc(F)cc1S2.O=C(O)/C=C\C(=O)O (stereo not drawn),-58.8
7,Cc1ccc(Nc2nc(N)c([N+](=O)[O-])c(N3CCC(C)CC3)n2)cc1C,7.13
8,Cn1c2ccccc2c2c(C(=O)NCC3CCCO3)cn(C3CCCC3)c(=O)c21 (stereo not drawn),-0.664
9,CCSc1nc2ccccc2c(=O)n1CCc1ccc(OC)c(OC)c1,14.9
10,COc1cccc(C2c3[nH]c4ccccc4c3CCN2Cc2cnn(C)c2)c1 (stereo not drawn),-69.6
11,Cl.N=c1sccn1CC(=O)Nc1cccc2ccccc12,2.9
12,Cc1cccc(C)c1OCc1cc(C(=O)N2CCC(c3ccccc3)CC2)no1,-1.95
13,CCN(CC)c1ccc(/C=N/NC(=S)NCc2ccccc2)c(O)c1,12
14,COc1cccc(NC(=O)CCC(=O)Nc2cccc(OC)c2)c1,10.5
15,CN(C)CCN(C(=O)c1cccc(Cl)c1)c1nc2c(Cl)cccc2s1.Cl,-52.6
16,O=C(CCc1nnc2ccc(N3CCCC3)nn12)Nc1ccc(F)cc1F,8.27
17,O=c1c2c3c(sc2n(CCN2CCCC2)c(=O)n1Cc1ccccc1)CCCCC3,-34.7
18,Cc1oc(-c2ccc(Cl)cc2)nc1CS(=O)CC(=O)NCc1ccccn1 (stereo not drawn),-10.7
19,CC(=O)c1ccc(-c2ccc(/C=C(/Sc3n[nH]c(C)n3)C(=O)O)o2)cc1,-42.7
20,COc1ccccc1N1CCN(C(=O)CN2C(=O)C3CCCCC3C2=O)CC1 (stereo not drawn),22.7
21,Cc1c(NC(=O)c2cccs2)c(=O)n(-c2ccccc2)n1C,3.8
22,Cc1ccc(-n2c(N)cc(=O)nc2SCC(=O)N2CCN(c3ccccc3)CC2)cc1,-0.877
23,CN(C)CCN(C(=O)c1cccc2ccccc12)c1nc2cc3c(cc2s1)OCO3.Cl,-22.3
24,CCOC(=O)C1CCN(C(=O)COc2ccc(N(C)S(=O)(=O)c3ccc(OCC)cc3)cc2)CC1,-4.08

row,SMILES,"hERG current change (%, negative = inhibition) at 10uM [%]"
1,CCN(C(=O)Cn1c(=O)oc2ccccc21)c1cccc(C)c1,6.38
2,COc1ccc(-c2nnc(NC(=O)C(C)C)o2)cc1,-3.15
3,Brc1ccc2c(c1)OCCOCCOCCOCCOCCOCCO2,-70.8
4,Cc1ccc(-n2ncc(C(=O)Nc3ccc(Cl)cc3)c2C2CCNCC2)cc1C.Cl,-71.7
5,O=C1C=C(/C=C/c2ccccc2)C[C@@H](c2ccc3c(c2)OCO3)C1,20
6,COc1ccccc1CC(=O)N1CCN(c2cccc(C(F)(F)F)c2)CC1,-9.71
7,NC(C(=O)O)c1cc(=O)[nH]o1 (stereo not drawn),13.4
8,Cc1cc([N+](=O)[O-])nn1CCCC(=O)N1CCN(c2ccc(F)cc2)CC1,-53.2
9,CCOc1ncccc1C(=O)NCCCSc1ccccc1,-35.9
10,COc1cc(CCN2C(=O)N[C@@H](CCc3ccccc3)C(C(C)=O)=C2C)cc(OC)c1OC,-12.6
11,Cc1ccc2nc(SC(C(=O)Nc3ccc(F)cc3)c3ccccc3)[nH]c2c1 (stereo not drawn),-1.38
12,CC1=CC(C)(C)N(C(=O)CSc2nnc(N)s2)c2ccccc21,6.19
13,COc1cccc(/C=C2/Sc3ccc(C(=O)NCCN4CCCCCC4)cc3NC2=O)c1,-47.3
14,N#CCO/N=C(\c1ccccc1)c1ccncc1,18.1
15,COC1=CC=C2[C@H]3Cc4ccc(OC)c5c4[C@@]2(CCN3C)[C@H]1O5.Cl,10.3
16,COc1cccc(NS(=O)(=O)c2ccc3[nH]cc(C(=O)NCCC(C)C)c(=O)c3c2)c1,13.9
17,Cc1ccc2[nH]c3c(Cl)ncnc3c2c1,5.18
18,O=C1C2ON(c3ccccc3)C(c3cccnc3)C2C(=O)N1c1ccccc1 (stereo not drawn),18.1
19,COCCNC(=O)CCC1CCN(Cc2cccc(Oc3ccccc3)c2)CC1,-55.3
20,CC1CCC(C(=O)c2c(O)c3ccccc3oc2=O)CC1 (stereo not drawn),15.9
21,Cc1cc(-c2n[nH]c(=S)n2/N=C/C=C/c2ccccc2)n[nH]1,6.76
